{"source": "PubChem BioAssay (EPA / NIEHS)", "note": "Results filed as inconclusive are left out. The source made the active and inactive calls. Rule for the calls: active = hit-call score of the fitted dose curve at least 0.9, where 1 is the maximum; inconclusive = response in the unintended direction; inactive = score below 0.9."}
{"test": "ATG_XTT_Cytotoxicity: Cytotoxicity Assessment in the Attagene TRANS-FACTORIAL HepG2 Assay (AID 2283584);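 for AC50: cells exposed to compound for 24 h before reading; active means loss of viability signal versus DMSO baseline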", "method": "ATG_XTT_Cytotoxicity is a cell-based, single-readout assay that uses HepG2, a human liver cell line, with measurements taken at 24 hours after chemical dosing in a 24-well plate.ATG_XTT_Cytotoxicity is one of one assay component(s) measured or calculated from the ATG_XTT_Cytotoxicity assay. It is designed to make measurements of cell number, a form of viability reporter, as detected with […] signals by XTT cytotoxicity assay technology.Data from the assay component ATG_XTT_Cytotoxicity was analyzed into 1 assay endpoint. This assay endpoint, ATG_XTT_Cytotoxicity, was analyzed in the positive analysis fitting direction relative to DMSO as the negative control and baseline of activity. Using a type of viability reporter, loss-of-signal activity can be used to understand changes in the viability. Furthermore, this assay endpoint can be referred to as a primary readout, because the performed assay has only produced 1 assay endpoint. To generalize the intended target to other relatable targets, this assay endpoint is annotated to the cell cycle intended target family, where the subfamily is cytotoxicity.\nHuman liver HepG2 cells are transiently transfected with multiple reporter transcription units (MRTUs) in 6-well plates using FuGene 6 reagent (Roche; 3 ml FuGene/1 mg DNA). The MRTU constructs are regulated by a cis-regulating element (promoter). […] A major difference between the CIS and TRANS system is that in CIS activities of endogenous TFs are measured, whereas the TRANS assay evaluates changes in activities of exogenous, chimeric NR-Gal4 proteins. […] At the end of 24 hour incubation, total RNA was isolated using TriZol reagent (Invitrogen). The isolated RNA is then reverse-transcribed using oligo(dT) primer and Mo-MLV reverse transcriptase (Invitrogen) with DNAse I (Ambion) treatment for 30 min. The one-tenth of the produced cDNA was amplified by PCR using Taq DNA polymerase (Invitrogen) and two reporter sequence-specific primers. The PCR products were fluorescently labeled by primer extension with 6-arboxyfluorescein (6-FAM) 5'-labeled reporter sequence-specific primer (2 min at 95 C, 20 s at 68 C and 10 min at 72 C) and these products were digested with 5U of HpaI (New England Biolabs) for 2h at 37 C. The fragments were purified using Qiaquick PCR columns (Qiagen), analyzed on an ABI 3130xL genetic analyzer (Applied Biosystems) with peak positions identified by using a set of X-rhodamine (ROX)-labeled MapMarker1000 molecular weight standards (BioVentures). The raw capillary electrophoresis data was processed using Attagraph software (Attagene)."}
{"smiles": "OC(CCl)CCl", "outcome": "inactive"}
{"smiles": "Nc1ccn([C@@H]2O[C@H](CO)[C@@H](O)[C@@H]2O)c(=O)n1", "outcome": "inactive"}
{"smiles": "Cn1c(=O)c2[nH]cnc2n(C)c1=O", "outcome": "inactive"}
{"smiles": "CC1(C)C(=O)N(Cl)C(=O)N1Cl", "outcome": "inactive"}
{"smiles": "CCc1cccc(CC)c1N", "outcome": "inactive"}
{"smiles": "CNC(C)=O", "outcome": "inactive"}
{"smiles": "CCCCCCCCCCCCCCO", "outcome": "inactive"}
{"smiles": "OC[C@H]1O[C@@H]2O[C@H]3[C@H](O)[C@@H](O)[C@@H](O[C@H]4[C@H](O)[C@@H](O)[C@@H](O[C@H]5[C@H](O)[C@@H](O)[C@@H](O[C@H]6[C@H](O)[C@@H](O)[C@@H](O[C@H]7[C@H](O)[C@@H](O)[C@@H](O[C@H]1[C@H](O)[C@H]2O)O[C@@H]7CO)O[C@@H]6CO)O[C@@H]5CO)O[C@@H]4CO)O[C@@H]3CO", "outcome": "inactive"}
{"smiles": "CCCCCCOC(=O)CC(CC(=O)OCCCCCC)(OC(=O)CCC)C(=O)OCCCCCC", "outcome": "inactive"}
{"smiles": "OC[C@H]1O[C@@](CO)(O[C@H]2O[C@H](CO)[C@@H](O)[C@H](O)[C@H]2O)[C@@H](O)[C@@H]1O", "outcome": "inactive"}
{"smiles": "CCCCCCCCN(C)C", "outcome": "inactive"}
{"smiles": "CCc1ccc(O)c(C(C)(C)C)c1", "outcome": "inactive"}
{"smiles": "O=C(O)c1cccc(C(=O)O)c1", "outcome": "inactive"}
{"smiles": "O=C(O)CO", "outcome": "inactive"}
{"smiles": "C=CCc1cc(S(=O)(=O)c2ccc(O)c(CC=C)c2)ccc1O", "outcome": "inactive"}
{"smiles": "O=c1[nH]cnc2c1ncn2[C@H]1CC[C@@H](CO)O1", "outcome": "inactive"}
{"smiles": "OCCNCCO", "outcome": "inactive"}
{"smiles": "NNC(=O)c1ccncc1", "outcome": "inactive"}
{"smiles": "CCN(CC)C(=S)SSC(=S)N(CC)CC", "outcome": "inactive"}
{"smiles": "NC(N)=O", "outcome": "inactive"}
{"smiles": "CCCCCCCCCCCCCCCCOS(=O)(=O)O", "AC50": "79 µM (active)"}
{"smiles": "NC(=O)N1c2ccccc2C=Cc2ccccc21", "outcome": "inactive"}
{"smiles": "Cc1cccc(O)c1C", "outcome": "inactive"}
{"smiles": "S=P(N1CC1)(N1CC1)N1CC1", "outcome": "inactive"}
{"smiles": "OCc1c[nH]c2ccccc12", "outcome": "inactive"}
{"smiles": "CC[C@H](C)C(=O)O[C@H]1C[C@H](O)C=C2C=C[C@H](C)[C@H](CC[C@@H](O)C[C@@H](O)CC(=O)O)[C@H]21", "outcome": "inactive"}
{"smiles": "O=S1(=O)CCCO1", "outcome": "inactive"}
{"smiles": "CC(C)CC(C)O", "note": "(stereo not given)", "outcome": "inactive"}
{"smiles": "C=CN1CCCC1=O", "outcome": "inactive"}
{"smiles": "OC(Cn1cncn1)(Cn1cncn1)c1ccc(F)cc1F", "outcome": "inactive"}
{"smiles": "OCCOCCOCCO", "outcome": "inactive"}
{"smiles": "Cn1cc[nH]c1=S", "outcome": "inactive"}
{"smiles": "COc1cc2c(c(OC)c1OC)-c1ccc(OC)c(=O)cc1[C@@H](NC(C)=O)CC2", "outcome": "inactive"}
{"smiles": "CCCCCOC(C)=O", "outcome": "inactive"}
{"smiles": "CC(C)C(=O)Nc1ccc([N+](=O)[O-])c(C(F)(F)F)c1", "outcome": "inactive"}
{"smiles": "OCC(CO)(CO)CO", "outcome": "inactive"}
{"smiles": "C[C@]12C=CC(=O)C=C1CC[C@H]1[C@@H]3C[C@@H](O)[C@](O)(C(=O)CO)[C@@]3(C)C[C@H](O)[C@@]12F", "outcome": "inactive"}
{"smiles": "CCCC(CCC)C(=O)O", "outcome": "inactive"}
{"smiles": "O=C(N[C@H](CO)[C@H](O)c1ccc([N+](=O)[O-])cc1)C(Cl)Cl", "outcome": "inactive"}
{"smiles": "Cc1ccc(S(=O)(=O)NC(=O)NN2CCCCCC2)cc1", "outcome": "inactive"}
